Test results taken from PubChem BioAssay AID1159580 (chemical genetic matrix, 2015).
Several values for one entry are separate records, joined by “and”; a condition that tells them apart may be missing. Identical values can stand only once. About 2,000 (36%) of roughly 5,500 compounds were called active. About 18% were inconclusive and are not listed. No stated cut-off is given here; in the data, active means normalized growth mostly below about 0.91 (no sharp cut-off); inconclusive means no clear call, values can overlap the other calls; inactive means mostly above about 0.92. The list shows a part of the results.

Assay: chemical genetic growth profiling, strain panel (AID 1159580);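 further: tested at 20 µM; growth read once vehicle control cultures reached saturation at 30 °C; 1 = growth at the plate median or of vehicle wells; lower values mean less growth of the strain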
Conditions: S. cerevisiae deletion strains, growth OD

Measured: normalized growth

O=C(O)/C=C/c1ccc(O)c(O)c1
inactive: locus YAL021C, strain ccr4, active compounds read low 0.981 | locus YAL026C, strain drs2, active compounds read low 1 | locus YAL030W, strain snc1, active compounds read low 1 | locus YAL040C, strain CLN3, active compounds read low 1.02 | locus YBL061C, strain skt5, active compounds read low 0.996 | locus YBR009C, strain hhf1, active compounds read low 0.995 | locus YBR021W, strain FUR4, active compounds read low 1.01 | locus YBR023C, strain chs3, active compounds read low 1 | locus YBR171W, strain sec66, active compounds read low 1 | locus YBR229C, strain ROT2, active compounds read low 1.01 | locus YBR231C, strain swc5, active compounds read low 1 | locus YBR279W, strain paf1, active compounds read low 0.995 | locus YCL011C, strain gbp2, active compounds read low 1.01 | locus YCL016C, strain dcc1, active compounds read low 1 | locus YCL029C, strain bik1, active compounds read low 1.01 | locus YCL061C, strain MRC1 (second series), active compounds read low 1.01 | locus YCL061C, strain MRC1, active compounds read low 1 | locus YCL069W, strain vba3, active compounds read low 1 | locus YCR088W, strain abp1, active compounds read low 1 | locus YDL005C, strain med2, active compounds read low 1 | locus YDL035C, strain GPR1, active compounds read low 1.02 | locus YDL040C, strain nat1, active compounds read low 1 | locus YDL074C, strain BRE1, active compounds read low 1.05 | locus YDL101C, strain DUN1, active compounds read low 1.01 | locus YDL134C, strain PPH21, active compounds read low 1 | locus YDL185W, strain tfp1, active compounds read low 1 | locus YDL192W, strain arf1, active compounds read low 1 | locus YDR001C, strain nth1, active compounds read low 1 | locus YDR069C, strain doa4, active compounds read low 1.01 | locus YDR101C, strain arx1, active compounds read low 1 | locus YDR137W, strain rgp1, active compounds read low 0.998 | locus YDR150W, strain NUM1, active compounds read low 1.01 | locus YDR159W, strain sac3, active compounds read low 1 | locus YDR162C, strain NBP2, active compounds read low 1 | locus YDR195W, strain ref2 0.977 | locus YDR297W, strain sur2, active compounds read low 1.01 | locus YDR318W, strain mcm21, active compounds read low 1 | locus YDR334W, strain swr1, active compounds read low 0.993 | locus YDR335W, strain msn5, active compounds read low 0.99 | locus YDR388W, active compounds read low 1.01 | locus YDR392W, strain spt3, active compounds read low 1.03 | locus YDR502C, strain sam2, active compounds read low 0.996 | locus YEL003W, strain gim4, active compounds read low 1.01 | locus YEL037C, strain rad23, active compounds read low 0.991 | locus YEL061C, strain CIN8 (second series), active compounds read low 1 | locus YEL061C, strain CIN8, active compounds read low 1.01 | locus YER002W, strain NOP16, active compounds read low 1.02 | locus YER015W, strain faa2, active compounds read low 1 | locus YER016W, strain bim1, active compounds read low 1.01 | locus YER110C, active compounds read low 1.02 | locus YER111C, strain swi4, active compounds read low 0.981 | locus YER155C, strain BEM2 (second series), active compounds read low 1.03 | locus YER155C, strain BEM2, active compounds read low 1 | locus YER167W, strain BCK2, active compounds read low 1.02 | locus YFR010W, strain ubp6, active compounds read low 1 | locus YGL078C, strain dbp3, active compounds read low 0.997 | locus YGL086W, strain mad1, active compounds read low 1.03 | locus YGL167C, strain pmr1, active compounds read low 1 | locus YGL173C, strain kem1, active compounds read low 1 | locus YGL227W, strain vid30, active compounds read low 1.01 | locus YGL240W, strain doc1, active compounds read low 1 | locus YGL248W, strain PDE1, active compounds read low 0.999 | locus YGL253W, strain hxk2, active compounds read low 1 | locus YGR078C, strain PAC10, active compounds read low 1 | locus YGR135W, strain pre9, active compounds read low 1.01 | locus YGR229C, strain SMI1, active compounds read low 1.01 and 1.04 | locus YGR252W, strain gcn5, active compounds read low 0.981 | locus YHR013C, strain ard1, active compounds read low 0.993 | locus YHR027C, strain rpn1, active compounds read low 0.992 | locus YHR030C, strain SLT2, active compounds read low 1.01 | locus YHR079C, strain IRE1 (second series), active compounds read low 1.03 | locus YHR079C, strain IRE1, active compounds read low 0.993 | locus YHR094C, strain hxt1, active compounds read low 1.01 | locus YHR129C, strain ARP1, active compounds read low 1.02 | locus YHR142W, strain chs7, active compounds read low 1.01 | locus YHR200W, strain rpn10, active compounds read low 1.03 | locus YIL066C, strain RNR3, active compounds read low 1.01 | locus YIL073C, strain SPO22, active compounds read low 1.04 | locus YIL125W, strain kgd1, active compounds read low 1.01 | locus YIR030C, strain dcg1, active compounds read low 1 | locus YJL092W, strain hpr5, active compounds read low 1 | locus YJL095W, strain BCK1 (second series), active compounds read low 0.994 | locus YJL095W, strain BCK1, active compounds read low 0.996 and 1.01 | locus YJL115W, strain asf1, active compounds read low 0.991 | locus YJL129C, strain trk1, active compounds read low 1 | locus YJL134W, strain LCB3, active compounds read low 1.01 | locus YJL154C, strain vps35, active compounds read low 0.999 | locus YJL164C, strain tpk1, active compounds read low 1.01 | locus YJL166W, strain qcr8, active compounds read low 1 | locus YJL168C, strain set2, active compounds read low 1 | locus YJL187C, strain SWE1 (second series), active compounds read low 1 | locus YJL187C, strain SWE1, active compounds read low 0.998
